Compounds with a hit are over-represented: about 3.4% of the library has one in this group of screens.
Shn3 inh set2: inhibitors of Schnurri-3 3'UTR reporter in osteoblasts. Clone20 osteoblast Shn3 3'UTR firefly luciferase, 24 h. inhibition, % at 12.5 µM. 360,000 compounds, 0.52% hits. AID 588674;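 active = mean inhibition of at least 75% with every replicate also reaching 75%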
TROY signal inh: blocks TROY-dependent signaling in reporter cells | Q293 LMP1-TROYcd NF-kB luciferase reporter, 4 h | inhibition, % at 10 µM | 360,000 compounds, 0.98% hits;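 active = compounds whose plate-normalised and pattern-corrected inhibition of the luciferase reporter signal at the single screening dose is 50% or more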
HIF-2a block: blocks HIF-2a reporter activity; 360,000 compounds, 0.72% hits; inhibition, % at 18.8 µM; AID 624352; 786-0 RCC cells HIF-2a reporter, luciferase luminescence, overnight;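 active = inhibition of the luminescence signal of 40% or more relative to plate controls, in a single-dose primary screen at 18.75 µM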
EBV LMP1 NFkB: Epstein-Barr LMP1 NF-kappaB reporter inhibition | inhibition, % at 12.5 µM | 350,000 compounds, 0.69% hits | LMP1-induced NF-kappaB luciferase reporter cells, luminescence; in the data active = inhibition above about 41%
TWEAK-Fn14 inh: inhibitors of TWEAK-Fn14 interaction signaling. TWEAK-stimulated Fn14 reporter cells, luciferase luminescence, 8 h. inhibition, % at 10 µM. 360,000 compounds, 2% hits. AID 1159606; in the data active = inhibition above about 50%
MITF TRPM1 inh: MITF TRPM1 promoter inhibition in SK-MEL-5 cells; SK-MEL-5 TRPM1 promoter luciferase, 24 h; 330,000 compounds, 0.83% hits; inhibition, % at 12.5 µM;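 active = mean inhibition across replicates of 60% or more, whatever share of single replicates reaches that level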
Hits are given with their value; - = inactive; . = no result given.

SMILES	Shn3 inh set2	TROY signal inh	HIF-2a block	EBV LMP1 NFkB	TWEAK-Fn14 inh	MITF TRPM1 inh
CC(C)(C)/C(O)=C/c1nc2ccccc2[nH]c1=O	-	82	-	-	75	-
CN(C)c1ccc(C(=O)Nc2nc3c(s2)CCCC3)cc1	-	-	-	-	72.4	-
O=C(Cc1ccsc1)NNC(=O)c1cccc(Cl)c1	-	-	-	-	-	-
Cc1cccc(C(=O)NC(=S)Nc2ccc(S(=O)(=O)N3CCN(C)CC3)cc2)c1	-	-	-	-	-	-
Cc1cnc(CNC(=O)c2csc([C@H]3C[C@H](O)[C@@H](CO)O3)n2)cn1	-	-	-	.	-	.
Cc1cccc(-c2nc3cc(NC(=O)C4CCCO4)ccc3o2)c1 (centres undefined)	-	-	-	-	68	-
COC(=O)c1ccc(NC(=O)c2cc3sccc3n2C)cc1	-	-	-	-	55.5	-
CCOc1ccc(N2C(=O)CC(Sc3nc(C)cc(C)n3)C2=O)cc1 (centres undefined)	-	-	-	-	-	-
COC(=O)c1cc(NC(=O)Nc2ccccc2)ccc1Cl	-	-	-	-	-	-
COC(=O)c1cc(NC(=O)c2cc3ccccc3o2)cc(C(=O)OC)c1	-	-	-	-	-	-
C(=N\NCc1ccccc1)/c1ccc2ncccc2c1	-	-	-	.	-	.
O=C(CCNC(=O)c1ccc([N+](=O)[O-])cc1)Nc1ccc(S(=O)(=O)N2CCOCC2)cc1	-	-	-	-	-	-
O=C(O)CCN1C(=O)C2C3c4ccccc4C(c4ccccc43)C2C1=O (centres undefined)	-	-	-	50	-	-
O=[N+]([O-])c1ccc(NS(=O)(=O)c2ccc(Cl)c(Cl)c2)cc1	-	54.7	-	.	-	.
Cc1sc2ncnc(N3CCC(C(=O)Nc4ccc(Br)cc4Br)CC3)c2c1C	-	56	-	-	-	-
C=C(NC(=O)C(=C)NC(=O)c1csc(C2=NC3c4csc(n4)C4NC(=O)c5csc(n5)C(C(C)(O)C(C)O)NC(=O)C5CSC(=N5)/C(=C/C)NC(=O)C(C(C)O)NC(=O)c5csc(n5)C3(CC2)NC(=O)C(C)NC(=O)C(=C)NC(=O)C(=C)NC(=O)C(C(C)C)NC2C=Cc3c(C(C)O)cc(nc3C2O)C(=O)OC4C)n1)C(N)=O (centres undefined)	85.5	-	63.6	64.8	-	94.2
O=C(Nc1ccccc1F)c1ccc2sc([C@H]3C[C@H](O)[C@@H](CO)O3)nc2c1	-	-	-	.	-	.
CCc1ccccc1N1CC(C(=O)Nc2cc(C)on2)CC1=O (centres undefined)	-	-	-	-	-	-
CC1(C)COC(/C=C/c2ccc([N+](=O)[O-])cc2)=N1	-	-	-	-	62	-
COc1cccc(CN(C)C(=O)CNC(=O)c2ccc(-c3ccccc3)cc2)c1OC	-	-	-	-	51	-
S=c1nccc(-c2ccc3c(c2)CCO3)[nH]1	-	-	-	-	-	-
COc1cc(/C=N/NC(=O)C(=O)/C=C2\NC3(CCCC3)Cc3ccccc32)ccc1O	-	-	-	-	-	-
C/C(=N\NC(=O)c1c(Br)cnn1C)c1ccc(NC(=O)c2ccc(F)cc2)cc1	-	-	-	-	-	-
COc1ccccc1N(C)S(=O)(=O)c1ccc(C(=O)NCCc2ccc(F)cc2)cc1	-	-	-	-	53.3	-
N/C(Cc1ccc([N+](=O)[O-])cc1)=N\OC(=O)c1ccc2ccccc2c1	-	59	-	-	-	-
SMILES	Shn3 inh set2	TROY signal inh	HIF-2a block	EBV LMP1 NFkB	TWEAK-Fn14 inh	MITF TRPM1 inh
CCOc1cc(/C=N\NC(=O)c2ccc(NC(=O)CC)cc2)ccc1OC(=O)c1ccccc1	95	-	-	-	-	-
O=C(NCCN1C(=O)S/C(=C\c2ccc(Cl)c(Cl)c2)C1=O)C1COc2ccccc2O1 (centres undefined)	-	-	-	-	-	-
COc1cc(/C=C2\CC/C(=C\c3cc(OC)c(OC)c(OC)c3)C2=O)cc(OC)c1OC	-	-	-	-	-	-
CCOc1ccc(NS(=O)(=O)c2ccc(C(=O)NNC(=O)c3ccccc3O)cc2)cc1	-	-	-	-	-	-
COc1cccc(/C=C/C(=O)OCC(=O)c2ccc(C)c(C)c2)c1OC	-	-	-	-	-	-
O=C(Nc1ccccc1N1CCN(C(=O)c2ccc(Cl)cc2)CC1)c1ccc([N+](=O)[O-])o1	-	-	-	-	-	86.8
CN(C(=O)c1cccc(NC(=O)Cc2cccc(NC(=O)C3CCN(C(=O)c4ccccc4)CC3)c2)c1)C1CCCC1	-	-	-	-	-	-
Cc1ccc(-n2[nH]c3c4c(ccc3c2=O)C(=O)c2ccccc2C4=O)cc1	-	-	-	-	-	-
Cc1ccc(S(=O)(=O)CC(CN2CCCCC2)N2CCCCC2)cc1 (centres undefined)	-	-	-	-	-	69
O=C(Cc1cccc(NC(=O)C2CCCN(C(=O)C3CC3)C2)c1)Nc1cccc(C(=O)N2CCOCC2)c1 (centres undefined)	-	-	-	-	-	-
CC(=O)NCCc1ccc(C(=O)COC(=O)C2CCCCC2)cc1	-	85.8	-	-	89.6	-
O=C(COc1ccc2ccccc2c1)Nc1nccs1	-	-	-	-	75	-
C#CC[N+]1(CC#Cc2ccccc2)CCCCC1	-	-	-	-	-	-
CC(=O)N/C(=C/c1ccccc1)c1ccccc1	-	-	-	-	-	-
COc1cccc(C(=O)/C=C/Nc2ccc(S(=O)(=O)Nc3ccc(C(C)=O)cc3)cc2)c1	-	-	-	-	-	-
Clc1ccc(Cn2cc(/C=N/n3cnnc3)c3ccccc32)c(Cl)c1	-	-	-	-	54	-
COc1ccc(S(=O)(=O)N(C(C)=O)c2ccc(OC(C)=O)c3ccccc23)cc1[N+](=O)[O-]	-	-	-	-	-	71.5
Nc1ccc(C23CC4CC(CC(O)(C4)C2)C3)cc1	-	74	-	-	76	-
Cc1nc2ccccc2c2nc3ccccc3n12	-	-	-	-	-	-
C/C(=N\Nc1nc2c(s1)CCCC2)c1ccc(Cl)cc1	-	-	-	-	54.7	-
COc1cc(NC(=S)N2CCN(CCO)CC2)cc(OC)c1	-	-	-	69	-	-
Oc1c(C(c2cccs2)N2CCC3(CC2)OCCO3)sc2ncnn12 (centres undefined)	88	-	-	-	-	.
COc1ccc(C2c3cc4c(cc3OC(N3CCOCC3)C2C)OCO4)c(OC)c1 (centres undefined)	-	-	-	-	-	-
